Results published in PubChem BioAssay (NCATS).
“And” between values parts separate entries of the source, which are not always exact repeats. Identical values can stand only once. Results filed as inconclusive are left out. The source made the active and inactive calls. Unless noted, the call rests on the fitted dose curve; in most records, active means well fitted curve in the direction sought with a large enough effect; inconclusive means small, poorly fitted or top-dose-only effect, or another doubt; inactive means no such curve, though single readings can be large; an effect the other way counts as inactive or inconclusive.

Legend:
[1] = qHTS assay for small molecule agonists of the antioxidant response element (ARE) signaling pathway measured by Nrf2-dependant transcriptional activity (AID 720636; active means well fitted curve in the direction sought with a large enough effect in the repeat runs; an effect the other way counts as inactive or inconclusive; further: % of control where 0% means no effect); conditions: ARE-luc HepG2, Nrf2 luciferase reporter, 16 h; series mostly up to 92.4 µM
How it was run: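 ARE-luc HepG2 cells carrying an Nrf2-responsive luciferase reporter were plated in medium with 1% dialyzed FBS, left 6 hr at 37 C to attach, then exposed to compound for 16 hr. Luciferase luminescence was read after ONE-Glo addition.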

[2] = qHTS assay for small molecule antagonists of the retinoid-related orphan receptor gamma (ROR-gamma) signaling pathway - cell viability counter screen (AID 720652; active means well fitted curve in the direction sought with a large enough effect in the repeat runs; an effect the other way counts as inactive or inconclusive;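 further: CHO reporter cells with doxycycline-induced ROR-gamma expression; compound exposure lasted 16 hr before ATP read; on the % scale 0 is the no-effect control and ±100 the full control effect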); conditions: RORgamma reporter cell line viability counter screen; series mostly up to 92.2 µM
How it was run: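 Cytotoxicity counter screen: intracellular ATP (CellTiter-Glo luminescence) measured in the doxycycline-induced CHO RORE-luciferase reporter line after 16 hr compound exposure at 37 C, 5% CO2.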

[3] = qHTS assay for small molecule agonists of the antioxidant response element (ARE) signaling pathway measured by Nrf2-dependant transcriptional activity - cell viability counter screen (AID 720653; active means well fitted curve in the direction sought with a large enough effect in the repeat runs; an effect the other way counts as inactive or inconclusive; further: on the % scale 0 is the no-effect control and ±100 the full control effect); conditions: ARE-bla HepG2 viability, CellTiter-Glo ATP luminescence, 16 h; stronger effect = lower value
How it was run: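 ARE-bla HepG2 cells (2,000/well) rested 5 hrs at 37C/5% CO2, then exposed to compounds in DMSO for 16 hrs. Viability was read in the same wells as intracellular ATP by luminescence, 30 min at room temperature after reagent addition.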

[4] = qHTS assay for cell viability of HEK293 cells (AID 743288); conditions: ATP luminescence (CellTiter-Glo), 18 h, stronger effect = lower value; further: on the % scale 0 is the no-effect control and ±100 the full control effect; nearly all actives have a fitted effect of over 50% in size
How it was run: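 Quantitative high-throughput screen: compounds were pinned onto parental HEK293 cells (2,000 per well) after a minimum 5 h settling at 37 C, incubated 18 h at 37 C, and intracellular ATP measured by luciferase luminescence.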

[5] = qHTS assay for cell viability of the p53RE-bla HCT-116 cell line (AID 743292); conditions: p53RE-bla HCT-116 viability, ATP luminescence, 16 h; series mostly up to 95 µM; further: on the % scale 0 is the no-effect control and ±100 the full control effect; nearly all actives have a fitted effect of over 55% in size
How it was run: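 CellSensor p53RE-bla HCT-116 cells, 4,000/well, preincubated 5 h at 37 C, then exposed to compounds in DMSO for 16 h at 37 C. Viability read as CellTiter-Glo luminescence (intracellular ATP) after 30 min at room temperature.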

[6] = qHTS for Activators of Parkin Expression: LOPAC Validation Assay (FLuc Reporter) (AID 720573;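 further: 0% = DMSO and 100% = positive control compounds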); conditions: Cell line, PRKN promoter firefly luciferase reporter, vehicle wells = 0, positive control = 100%; series mostly up to 46.1 µM
How it was run: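 A neuronal cell line harbouring FLuc and NLuc reporters behind the Parkin promoter was exposed to compounds for 24 h. Firefly luciferase signal, measured after 10 min with detection reagent, was scaled to DMSO and positive-control wells.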

[7] = biological target: T1, Hexokinase-4 (Homo sapiens) + Glucokinase regulatory protein (Homo sapiens) (UniProt P35557+Q14397); test: qHTS assay for inhibitors of recombinant human GCK-GKRP interaction: Diaphorase-coupled assay (AID 743205); conditions: G6PDH/diaphorase resorufin fluorescence; series mostly up to 57.5 µM
T1 sequence (P35557 whole entry, looked up): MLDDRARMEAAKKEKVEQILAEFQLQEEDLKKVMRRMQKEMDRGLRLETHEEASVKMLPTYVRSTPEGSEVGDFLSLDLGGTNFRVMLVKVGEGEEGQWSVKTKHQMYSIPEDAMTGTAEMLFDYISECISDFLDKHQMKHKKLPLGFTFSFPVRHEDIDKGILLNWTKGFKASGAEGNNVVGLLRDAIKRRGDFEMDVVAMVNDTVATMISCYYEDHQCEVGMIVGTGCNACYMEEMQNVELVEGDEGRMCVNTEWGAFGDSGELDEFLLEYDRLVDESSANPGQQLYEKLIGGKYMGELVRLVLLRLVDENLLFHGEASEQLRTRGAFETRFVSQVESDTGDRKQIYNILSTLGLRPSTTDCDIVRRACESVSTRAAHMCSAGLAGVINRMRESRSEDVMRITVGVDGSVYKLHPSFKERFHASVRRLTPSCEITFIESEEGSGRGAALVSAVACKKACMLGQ
T1 sequence (Q14397 whole entry, looked up): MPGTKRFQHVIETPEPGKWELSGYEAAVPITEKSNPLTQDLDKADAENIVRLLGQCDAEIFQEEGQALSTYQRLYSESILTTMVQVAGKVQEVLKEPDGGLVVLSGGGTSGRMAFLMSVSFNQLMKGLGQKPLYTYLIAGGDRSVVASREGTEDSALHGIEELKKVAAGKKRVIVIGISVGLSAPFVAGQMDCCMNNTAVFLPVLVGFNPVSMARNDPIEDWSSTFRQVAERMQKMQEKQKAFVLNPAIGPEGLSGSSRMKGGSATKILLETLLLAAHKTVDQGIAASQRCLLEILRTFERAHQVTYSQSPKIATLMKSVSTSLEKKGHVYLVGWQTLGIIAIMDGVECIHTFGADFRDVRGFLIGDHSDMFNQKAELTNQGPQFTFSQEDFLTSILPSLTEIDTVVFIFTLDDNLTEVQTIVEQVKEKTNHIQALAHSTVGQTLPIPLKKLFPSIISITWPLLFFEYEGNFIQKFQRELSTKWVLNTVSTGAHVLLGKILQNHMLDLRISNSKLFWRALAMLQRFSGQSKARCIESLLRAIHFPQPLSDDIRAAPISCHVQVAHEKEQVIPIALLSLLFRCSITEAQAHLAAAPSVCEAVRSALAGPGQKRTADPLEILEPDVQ
How it was run: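 Inhibitors of the GCK–GKRP complex relieve GKRP suppression of GCK, detected through a G6PDH–diaphorase cascade reducing resazurin. Human GST-GCK and FLAG-GKRP are used at 10 nM with 5 mM glucose and 0.4 mM ATP.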

[8] = biological target: T1, Hexokinase-4 (Homo sapiens) + Glucokinase regulatory protein (Homo sapiens); test: qHTS assay for inhibitors of recombinant human GCK-GKRP interaction: ADP-Glo assay (AID 743206); conditions: ADP-Glo luminescence, 60 min, 0% = vehicle-only wells with enzyme present; series mostly up to 76.9 µM;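 further: plate controls were DMSO plus enzyme for no effect and no enzyme for full effect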
How it was run: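 Pin-transferred compounds meet a 15 nM GST-GCK/15 nM FLAG-GKRP/2 uM S6P mix (dispense concentrations). ATP is then added to 0.4 mM final with 5 mM glucose, and the reaction runs 60 min at room temperature. ADP is quantified luminescently.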

[9] = qHTS Assay for Identifying Gametocytocidal Compounds (AID 743244);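 further: on the % scale 0 is the no-effect control and ±100 the full control effect; actives lower the fluorescent signal which means gametocytes are killed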; conditions: P. falciparum 3D7 stage III-V gametocytes, alamarBlue, 72 h; max response: stronger effect = lower value
How it was run: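 Viability read-out was resazurin reduction (alamarBlue, 24 h) measured at Ex 525/Em 598 nm. Beforehand, late-stage (III-V) 3D7 P. falciparum gametocytes at 20,000 cells/well were incubated with compound 72 h at 37C under 5% CO2.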

[10] = qHTS profiling for inhibitors of Plasmodium falciparum (3D7) proliferation (AID 743322; call rule not given here;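 further: infected erythrocytes exposed to compound for 72 h before lysis; 100% = DMSO vehicle wells and 0% = 0.29 µM artemisinin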); conditions: P. falciparum 3D7 proliferation; at 28.7 µM (top of the series)
How it was run: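 Parasite DNA was quantified by SYBR Green I fluorescence (ex 485, em 535 nm) after overnight lysis in saponin/Triton buffer at room temperature. Cultures at 0.3% parasitemia and 2.5% hematocrit were first exposed to compound for 72 h at 37 C; signals were normalised to artemisinin (0.29 uM) and vehicle wells.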

CN1C[C@H](C(=O)N[C@]2(C)O[C@@]3(O)[C@@H]4CCCN4C(=O)[C@H](Cc4ccccc4)N3C2=O)C=C2c3cccc4[nH]cc(c34)C[C@H]21
inactive: outcome [1] | outcome [2] | max response [3] -19% and -17.1% | max response [4] -13.1% and -12.3% | Potency [5]

CCCCC/C=C\C/C=C\C/C=C\C/C=C\CCCC(=O)NCC(=O)O
inactive: outcome [6] | outcome [7] | outcome [8] | max response [9] -2.03% and 7.82%

CCC1(c2ccc(N)cc2)CCC(=O)NC1=O (stereo not drawn)
inactive: outcome [6] | outcome [7] | outcome [8] | max response [9] 3.2% and 30.1%

O=P1(N(CCCl)CCCl)NCCCO1 (stereo not drawn)
108% and 105%: remaining parasite growth % (stronger effect = lower value) [10]
inactive: outcome [6] | outcome [1] | outcome [2] | max response [3] 1.71% and -4.84% | outcome [7] | outcome [8] | max response [9] -0.339% and 12.3% | max response [4] -14.2% and 0.164% | Potency [5]

C=C(C)[C@H]1CN[C@H](C(=O)O)[C@H]1CC(=O)O
inactive: outcome [6] | outcome [7] | outcome [8] | max response [9] 5.55% and 38.6%

CC(C)N(CCC(C(N)=O)(c1ccccc1)c1ccccn1)C(C)C (stereo not drawn)
inactive: outcome [6] | outcome [7] | outcome [8]

O=C(O)CCCc1ccc(N(CCCl)CCCl)cc1
inactive: outcome [6] | outcome [1] | max response [3] -0.747% and 2.01% | outcome [7] | outcome [8] | max response [9] -1.81% and 3.48% | max response [4] -9.24% and -11.4% | Potency [5]

CC(C)(C)NCC(O)c1ccccc1Cl (stereo not drawn)
inactive: outcome [6] | outcome [7] | outcome [8] | max response [9] -5.65% and 5.12%

O=c1[nH]oc2c1CCNC2
inactive: outcome [6] | outcome [7] | outcome [8] | max response [9] 1.24% and 27.1%

COC(=O)C(c1ccccc1)C1CCCCN1 (stereo not drawn)
inactive: outcome [1] | outcome [2] | max response [3] 3.62% and -0.896% | max response [9] -2.03% | max response [4] -2.58% and -3.35% | Potency [5]

CC(C)NC(C)C
inactive: outcome [1] | outcome [2] | max response [3] -19.4% | max response [9] 15.3% | max response [4] 4.29% | Potency [5]

Oc1ccc(Cl)cc1
inactive: outcome [1] | outcome [2] | max response [3] -5.13% | max response [4] -5.89% | Potency [5]

Cc1ncsc1CCCl
inactive: outcome [6] | outcome [7] | outcome [8]

CN1C(=O)CCS(=O)(=O)C1c1ccc(Cl)cc1 (stereo not drawn)
inactive: outcome [6] | outcome [7] | outcome [8] | max response [9] -2.23% and 6.27%

CC(C)c1cccc(C(C)C)c1O
inactive: outcome [6] | outcome [1] | outcome [2] | max response [3] -3.43% | outcome [7] | outcome [8] | max response [4] -1.26% | Potency [5]

O=C(CCCN1CCC2(CC1)C(=O)NCN2c1ccccc1)c1ccc(F)cc1
inactive: outcome [6] | outcome [7] | outcome [8]

CCC(C)(C)c1ccc(O)cc1
inactive: outcome [1] | outcome [2] | max response [3] -17% and -1.76% | max response [4] 6.76% and -11.5% | Potency [5]

CCCC(C)(COC(N)=O)COC(N)=O
inactive: outcome [1] | outcome [2] | max response [3] 2.78% and -4.68% | max response [9] -2.61% | max response [4] 2.5% and 7.62% | Potency [5]

Nc1ccccc1
inactive: outcome [1] | outcome [2] | max response [3] -9.58% | max response [9] -6% | max response [4] -4.37% | Potency [5]

CC(NC(C)(C)C)C(=O)c1cccc(Cl)c1 (stereo not drawn)
inactive: outcome [6] | outcome [7] | outcome [8] | max response [9] -0.241% and 10.5%

COc1ccc2c(c1OC)C(=O)O[C@H]2[C@@H]1c2cc3c(cc2CCN1C)OCO3
inactive: outcome [6] | outcome [7] | outcome [8] | max response [9] 10.8% and 14.8%

C[C@]12CCC(=O)C=C1CC[C@@H]1[C@@H]2CC[C@@]2(C)[C@H]1CC[C@]2(C)O
inactive: outcome [1] | outcome [2] | max response [3] 11% | max response [9] -12% and -18.1% | max response [4] -18% | Potency [5]

C[C@]1(O)CC[C@H]2[C@@H]3CCC4=CC(=O)CC[C@]4(C)[C@@]3(F)[C@@H](O)C[C@@]21C
inactive: outcome [1] | outcome [2] | max response [3] -5.41% | max response [9] 8.13% | max response [4] -0.591% | Potency [5]

C[C@]12CCC(=O)C=C1CC[C@@H]1[C@@H]2CC[C@]2(C)C(=O)CC[C@@H]12
inactive: outcome [1] | outcome [2] | max response [3] 3.62% and -13.2% | max response [9] 5.73% | max response [4] -2.66% | Potency [5]

NCCc1ccc(O)cc1
inactive: outcome [6] | outcome [1] | outcome [2] | max response [3] 13.6% | outcome [7] | outcome [8] | max response [9] -2.18% and 16.8% | max response [4] -6.56% | Potency [5]

Nc1ccccc1C(=O)O
inactive: outcome [1] | outcome [2] | max response [3] 1.19% | max response [9] 3.13% | max response [4] 2.79% | Potency [5]

COc1cc(OC)c(OC)cc1C=O
inactive: outcome [1] | outcome [2] | max response [3] 3.08% | max response [9] 4.65% | max response [4] -1.47% | Potency [5]

CCOC(=O)CC(SP(=S)(OC)OC)C(=O)OCC (stereo not drawn)
inactive: outcome [1] | outcome [2] | max response [3] 25% and -5.73% and -3.35% | max response [9] 7.01% and -6.6% | max response [4] -11.8% and -13% and -16.1% | Potency [5]

COP(=S)(OC)Oc1ccc(SC)c(C)c1
inactive: outcome [2]

CCOP(=S)(OCC)Oc1ccc2c(C)c(Cl)c(=O)oc2c1
inactive: max response [4] -5.48%
